Screening data as filed in PubChem.
Only some compounds are listed: those with a hit (about 2.3% of all), similar ones and a draw of the others.
CHO-K1 Ca antag = nonselective inhibitor or artifact in parental CHO-K1 cells; 0.6% of 360,000 active; ATP-induced calcium, Fluo-8 fluorescence; AID 602250; inhibition, % at 3 µM;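 active = inhibition above a per-plate cutoff, the plate's mean sample inhibition plus 3 SD, cut at about 24% in these data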;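 also: 0% = DMSO plus EC80 ATP and 100% = DMSO alone without ATP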
M1 ag parental = counter-screen for M1 agonists: effect in parental CHO-K1 cells; 0.48% of 360,000 active; Fluo-8 calcium fluorescence; scaled to maximal ATP response, vehicle zero; activation, % at 3 µM; in the data active = activation above about 15%;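 also: untransfected CHO-K1 host cells lacking M1 receptor as counterscreen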
M1 PAM = human M1 muscarinic receptor positive allosteric modulators, primary screen, CHO-K1 cells, Fluo-8 calcium fluorescence, 1536-well | AID 588819, 2011 | activation, % at 3 µM | Muscarinic acetylcholine receptor M1 (Homo sapiens), P11229 | 0.088% of 360,000 active | CHO-K1 hM1, ACh EC20; 0% = ACh EC20, 100% = maximal ACh; in the data active = activation above about 19%, passing the limit was not always enough
Target sequence (P11229 whole entry, looked up): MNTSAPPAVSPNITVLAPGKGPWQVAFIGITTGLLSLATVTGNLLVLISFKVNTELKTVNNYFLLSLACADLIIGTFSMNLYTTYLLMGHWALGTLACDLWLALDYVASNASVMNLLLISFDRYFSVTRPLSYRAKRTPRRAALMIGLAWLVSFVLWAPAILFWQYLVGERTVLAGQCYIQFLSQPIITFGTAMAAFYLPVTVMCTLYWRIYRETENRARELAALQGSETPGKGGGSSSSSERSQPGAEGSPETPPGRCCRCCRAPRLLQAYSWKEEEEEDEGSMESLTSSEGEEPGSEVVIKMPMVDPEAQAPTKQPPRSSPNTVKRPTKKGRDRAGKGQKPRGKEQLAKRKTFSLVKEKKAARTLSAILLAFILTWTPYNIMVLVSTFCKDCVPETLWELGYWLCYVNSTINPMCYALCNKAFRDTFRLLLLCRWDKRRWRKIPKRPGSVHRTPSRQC
M1 ag = human M1 muscarinic receptor agonists, primary screen, Fluo-8 calcium fluorescence, CHO-K1 cells, HTS. 0.33% of 360,000 active. AID 588814, 2011. Muscarinic acetylcholine receptor M1 (Homo sapiens), P11229. CHO-K1 hM1, agonist mode; 0% DMSO, 100% acetylcholine EC100. activation, % at 3 µM;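 active = activation above the run's mean compound activation plus 3 SD, cut at about 16% in these data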;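 also: peak over basal fluorescence ratio within a 140 s kinetic read after compound addition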
M1 antag = human M1 muscarinic receptor antagonists, primary screen, CHO-K1 cells, Fluo-8 calcium fluorescence, 1536-well. inhibition, % at 3 µM. 1.3% of 360,000 active. Muscarinic acetylcholine receptor M1 (Homo sapiens), P11229. CHO-K1 hM1, ACh EC80 antagonist;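 active = percent inhibition above its own plate's cutoff, namely the mean of that plate's compound wells plus 3 SD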;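 also: peak over basal fluorescence ratio during 140 s after agonist addition; 0% = ACh EC80 plus DMSO and 100% = DMSO alone without agonist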
M1 PAM parental = nonselective calcium activators in parental CHO-K1 cells, primary screen, counter-screen for M1 PAM project, cell-based, Fluo-8 calcium fluorescence, full deck, 1536-well; 0.02% of 360,000 active; activation, % at 3 µM; ATP EC20; 0% at ATP EC20, 100% at ATP max;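 active = activation above the run cutoff, the mean activation of all test compounds plus 3 SD, cut at about 40% in these data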;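 also: peak over basal fluorescence ratio in a 140 s read after ATP addition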
The depositor's hits bear a star; . = no result given; ! = not active in a repeat.

SMILES	CHO-K1 Ca antag	M1 ag parental	M1 PAM	M1 ag	M1 antag	M1 PAM parental
CN1CCN(CC#CCOc2ccc(Cl)cc2)CC1	1.5	-0.2	-5.5	-9.1	5.3	-3.0
CC(C)(C)n1nnnc1C(C1CC1)N1CCC2(CC1)C(=O)NCN2c1ccccc1 (stereo not drawn)	4.7	1.3	9.0	-2.0	0.2	15.6
COc1ccccc1OCC#CCN1CCCCCC1	-1.4	0.0	-14.7	-5.7	32.9*	-8.9
COc1ccccc1OCC#CCN1CCOCC1	-20.2	2.8	-2.0	-2.8	1.2	6.3
COC(=O)C1=C(c2ccc3ccccc3c2)C[C@@H]2CC[C@H]1N2C(=O)NC(C)C	-3.2	0.3	7.3	-4.3	-11.6	10.6
C[N+]1(C)C2CCC1CC(OC(=O)c1ccccc1)C2 (stereo not drawn)	7.7	0.0	-9.3	-7.8	11.9	-15.3
C[N+](C)(C)CC#CCN1CCCC1=O	16.2	1.7	-12.3	120.5*	89.0*	7.2
COc1ccc2c(c1)C1(C)CCN(C)CC(C1)C2O (stereo not drawn)	-1.6	-0.4	10.0	-1.0	-9.8	9.1
CN(C)C1C(=O)C(C(N)=O)=C(O)C2(O)C(=O)C3=C(O)c4c(O)cccc4C(C)(O)C3CC12 (stereo not drawn)	27.7*	-0.3	-4.9	5.7	-9.3	-11.6
C/C(=N\N(C)c1ccccc1)c1c(O)[nH]c(=O)[nH]c1=O	-0.5	1.1	17.9	-2.9	-22.4	14.8
c1ccc(N2C3C4CC(C5CCCC54)C32)cc1 (stereo not drawn)	-17.1	1.0	9.8	-1.6	-2.6	20.9
COC(=O)C1=C(c2ccc(F)cc2F)C[C@@H]2CC[C@H]1N2C(=O)NCCOc1ccccc1	-10.3	-1.0	6.0	-6.1	-3.6	-5.5
O=C(Nc1ccc(Cl)cc1)OC1CN2CCC1CC2 (stereo not drawn)	3.9	10.0	-13.8	-0.1	21.5	5.2
CCOCN(C(=O)CCl)c1c(C)cccc1CC	-4.9	0.0	6.7	-3.0	-7.0	5.2
CCC(C)N1C(=O)/C(=C/c2ccc3c(c2)CCN3CCCCl)C(=O)NC1=S (stereo not drawn)	-7.4	6.5	10.9	-3.4	-6.5	25.0
O=C(Nc1ccccc1F)OC1CN2CCC1CC2 (stereo not drawn)	-2.8	0.4	-16.3	-7.3	23.8	15.9
C[N+]1(C)[C@@H]2CC[C@H]1CC(OC(=O)C(CO)c1ccccc1)C2 (stereo partly drawn)	5.1	0.0	-25.9	-6.4	99.3*	9.2
CN(CCOc1ccc(C=C2C(=O)NC(=O)NC2=O)cc1)c1ccccn1	-10.3	0.5	-6.9	-6.7	15.9	6.2
Nc1c(C(=O)NCCN2CCOCC2)c2nc3ccccc3nc2n1Cc1ccccc1	-1.6	16.2*	6.2	-2.2	-8.3	23.2
NCC(O)c1cc(O)c(O)cc1F (stereo not drawn)	-2.6	-0.2	13.9	3.0	-31.5	-4.3
O=C(Nc1cccc(Cl)c1)OCC#CCN1CCCC1	-14.9	2.5	-23.1	44.9*	62.2*	-0.5
O=c1[nH]c2ccccc2n1C1CCN(C(c2cccs2)c2nnnn2-c2ccc3c(c2)OCCO3)CC1 (stereo not drawn)	-27.6	6.8	7.4	3.1	-23.7	41.9*
O=C(Nc1ccccc1Cl)OC1CN2CCC1CC2 (stereo not drawn)	-8.2	4.7	-22.4	-4.0	54.5*	14.6
C/C(Cl)=C/CC1(CN2CCCC2=O)C(=O)NC(=O)NC1=O	-7.7	0.2	7.6	-2.7	-6.0	15.6
CN1CCCCC1Cc1ccccc1 (stereo not drawn)	13.3	0.5	-12.4	-5.6	25.6	-4.3
SMILES	CHO-K1 Ca antag	M1 ag parental	M1 PAM	M1 ag	M1 antag	M1 PAM parental
COc1ccc(CNCCc2c(C)[nH]c3ccc(OC(F)(F)F)cc23)c(OC)c1	33.2*	36.6*	-7.7	0.5	27.2	-6.5
CCC(=O)[C@@H](C)[C@@H](O)[C@H](C)C[C@@H](C)C1OC(=O)C[C@@]2(O)CC=C(C)C(O2)C(C)=CCCC[C@H](O[C@H]2C[C@@H](OC(N)=O)[C@H](O)[C@@H](C)O2)C=C[C@H](C)C[C@H]1C (stereo partly drawn)	2.5	6.0	.	.	.	6.3
O=C(Nc1cccc(Cl)c1)OC1CN2CCC1CC2 (stereo not drawn)	44.9*	16.5*	-17.5	6.2	37.1	-27.6
COC(=O)C1=C(c2ccc(Cl)c(C(F)(F)F)c2)C[C@@H]2CC[C@H]1N2C(=O)NCc1cc(C)oc1C(F)(F)F	-9.7	1.2	-0.2	-8.0	-5.8	12.6
C[C@@H]1NCCc2cc(O)c(O)cc21	-3.0	0.3	-1.6	-4.1	-29.0	13.0
Oc1cc(Cl)c(Cl)c(Cl)c1	0.3	14.8	-20.3	1.4	23.1*	-12.6
Nc1c(C(=O)NCCc2ccccc2)c2nc3ccccc3nc2n1CCN1CCOCC1	4.7	2.0	3.3	-4.6	9.6	11.9
Cc1ccc(NC(=O)[C@@H](NC(=O)N2C[C@H]3C[C@@H](C2)c2cccc(=O)n2C3)C(C)C)cc1	-4.3	0.6	5.5	-3.0	-12.5	23.0
Oc1cc(Cl)c(Cl)c(Cl)c1Cl	-22.2	9.9	3.7	1.5	-2.3	14.8
O=C1NC(=O)C(=Cc2ccc(OCC(=O)N3CCOCC3)cc2)C(=O)N1	29.1*	0.2	-0.9	-2.9	-15.8	-14.8
CN(C(=O)Cc1ccc(Cl)c(Cl)c1)C(CN1CCCC1)c1cccc(OCC(=O)O)c1 (stereo not drawn)	3.3	0.1	3.7	-2.0	-23.0	12.9
C[N+]1([O-])[C@@H]2CC(OC(=O)[C@H](CO)c3ccccc3)C[C@H]1[C@@H]1O[C@@H]12 (stereo partly drawn)	9.0	-0.5	-26.1	-8.6	99.8*	-5.7
Clc1ccc(OCC#CCN2CCCC2)cc1	-8.8	0.9	-29.2	-15.2	32.3*	10.4
Nc1ccc2ccc3cccc[n+]3c2c1	-8.8	32.3*	-12.1	10.5	22.1	19.9
CN(C)[C@@H]1C(=O)C(C(N)=O)=C(O)[C@@]2(O)C(=O)C3=C(O)c4c(O)cccc4[C@@](C)(O)C3[C@H](O)C12 (stereo partly drawn)	27.5*!	4.1	-27.1	-0.3	64.6	-6.7
C[N+]1(C)C2CCC1CC(OC(=O)C(CO)c1ccccc1)C2 (stereo not drawn)	-7.3	0.2	-38.4	-15.3	100.5*	-6.0
C#CC[N+]1(C)[C@@H]2CC(OC(=O)C(CO)c3ccccc3)C[C@H]1C(O)C2 (stereo partly drawn)	8.8	-0.1	-27.3	-10.1	100.7*	-15.8
